TbHK1 inh = T. brucei hexokinase 1 inhibition. recombinant TbHK1, G6PDH-coupled NADH A340. inhibition, % at 10 µM. 220,000 tested, 0.11% active;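 active = inhibition of 50% or more in the single-dose primary screen; inactive = inhibition below 50%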
G6PDH counter = L. mesenteroides G6PDH inhibition counter-screen; Purified L. mesenteroides G6PDH, diaphorase/resazurin coupled fluorescence, 45 min; AID 1020; inhibition, % at 5 µM; 200,000 tested, 0.12% active; in the data active = inhibition above about 50%
S1P3 antag = antagonists of human S1P3 receptor; inhibition, % at 4.98 µM; AID 485; 170,000 tested, 0.27% active; CHO S1P3 NFAT-BLA reporter, FRET fluorescence, antagonist mode;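 active = inhibition above the plate cutoff, the mean inhibition of test wells on that plate plus 3 SD, cut at about 28% in these data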;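 note: cells challenged with S1P at its EC80 of 0.8 µM; blue over green emission ratio from cleaved BLA substrate after 4 h stimulation; 0% = S1P-stimulated wells and 100% = unstimulated DMSO-only wells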
Target sequence (Q99500 whole entry, looked up): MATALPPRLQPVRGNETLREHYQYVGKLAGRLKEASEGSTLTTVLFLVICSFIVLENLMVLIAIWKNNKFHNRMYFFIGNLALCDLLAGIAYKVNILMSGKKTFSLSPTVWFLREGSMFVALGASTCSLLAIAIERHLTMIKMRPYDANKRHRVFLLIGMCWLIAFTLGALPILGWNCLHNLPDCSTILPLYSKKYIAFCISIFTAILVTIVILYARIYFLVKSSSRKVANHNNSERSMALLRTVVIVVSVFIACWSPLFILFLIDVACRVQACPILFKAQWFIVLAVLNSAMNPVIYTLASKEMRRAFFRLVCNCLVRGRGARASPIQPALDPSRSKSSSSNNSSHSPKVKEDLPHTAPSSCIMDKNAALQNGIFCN
p97 ATPase inh = human p97 ATPase inhibition | P55072 | recombinant p97 ATPase, Kinase-Glo ATP luminescence, 3 h | inhibition, % at 8 µM | 220,000 tested, 0.42% active | AID 1481; in the data active = inhibition above about 15%;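 note: 0% = DMSO vehicle and 100% = wells lacking enzyme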
DTT redox prof = compounds producing H2O2 with reducing agent – biochemical, NIH compound library profiling, artefact control for MLSCN library redox annotation, primary screen; DTT-dependent redox cycling H2O2, phenol red/HRP absorbance; 100% = 100 µM peroxide control, 0% = buffer; 200,000 tested, 0.03% active; AID 878; activation, % at 10 µM;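 active = activation of at least 50% relative to the plate's high and low controls in the primary single-dose screen; inactive = activation below 50%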;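 note: compound incubated with DTT at 0.8 mM final as the reducing agent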
p97 confirm = human p97 ATPase inhibition, confirmation; shares compounds with p97 ATPase inh; recombinant p97 ATPase, Kinase-Glo ATP luminescence; inhibition, % at 8 µM; AID 1517; 760 tested, 44% active;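 active = percent inhibition of p97 ATPase above a set limit, the primary screen's mean plus 3 SD, cut at about 15% in these data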;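 note: 0% = DMSO wells and 100% = wells lacking p97 protein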
The depositor's hits bear a star; x = no result given. An excerpt weighted towards active compounds, which were near 0.84% of everything screened.

SMILES | TbHK1 inh | G6PDH counter | S1P3 antag | p97 ATPase inh | DTT redox prof | p97 confirm
N=c1sc2ccccc2n1-c1ccccc1 | -2.8 | -5.3 | x | 4.7 | 2.9 | x
O=C(O)c1cccc(NC2=Nc3cccc4cccc2c34)c1 | -19.2 | x | 2.4 | 16.0* | x | 10.0
COc1cc(CCC(=O)OCC(=O)Nc2cccc(S(=O)(=O)N(C)C)c2)cc(OC)c1OC | -1.0 | 4.5 | -2.1 | -3.2 | -0.4 | x
O=c1cc(N=Nc2ccc(Cl)cc2)[nH]c(=O)[nH]1 | -39.9 | x | -8.4 | 28.3* | x | 15.2*
CCOC(=O)c1ccc(N(C(=O)c2cnccn2)C(C(=O)NC2CCCCC2)c2cn(C)nc2C)cc1 (configuration not stated) | -2.5 | 8.4 | x | 22.3* | 1.6 | 8.9
COc1ccc(S(=O)(=O)n2nc(-c3cc(OC)c(OC)c(OC)c3)cc2N)cc1OC | -6.1 | 9.7 | 2.1 | 3.5 | -0.1 | x
CC1=NN(c2ccc(C)cc2C)C(=O)C1C(c1ccccc1O)C1C(=O)N(c2ccc(C)cc2C)N=C1C (configuration not stated) | -4.2 | 10.1 | -2.0 | 27.8* | -0.1 | 7.9
O=C(Cn1c(-c2ccccc2)noc1=O)Nc1ccc(N2CCCCCC2)cc1 | 4.8 | 0.6 | -1.5 | 16.0* | -0.6 | 3.0
C=CCN(CC=C)C(=S)Nc1ccc2nsnc2c1 | -2.0 | 33.2 | -8.9 | 18.4* | 1.6 | 4.3
Cc1ccc([N+](=O)[O-])cc1N | -6.2 | 2.9 | -9.6 | -0.9 | -0.4 | x
Cc1ccc(-c2cc3c(nn2)-c2ccccc2C3=O)cc1 | -11.6 | x | 27.3 | -36.0 | x | x
Cc1ccc(N/C(C(Cl)=C(Cl)Cl)=C(/Cl)[N+](=O)[O-])c(C)c1 | -2.5 | 1.7 | -11.2 | 19.5* | 0.0 | 21.3*
O=C(NNC(=O)c1c(F)cccc1F)c1ccccc1OC(F)(F)F | -3.3 | x | 3.5 | 9.2 | x | x
CN1CCN(c2nc3ccccc3nc2C(C#N)S(=O)(=O)c2ccccc2)CC1 (configuration not stated) | -14.2 | x | -5.2 | 5.1 | x | x
Cn1cc(C(=O)c2ccc(Cl)cc2Cl)cc1C(=O)N/N=C(\N)COc1ccc(Cl)cc1 | -10.1 | x | -9.3 | 18.3* | x | 19.7*
CCCCNC(=O)c1onc(CSc2cccc(OCC)c2)c1C(=O)O | -3.0 | 3.2 | x | 0.2 | -8.3 | x
CCS(=O)(=O)N1CCN(C(=O)c2cc(OC)cc(OC)c2)CC1 | 1.7 | 19.9 | 0.0 | -0.3 | -0.1 | x
C=CCNC(=O)C(C#N)c1nc2ccccc2nc1N1CCCCCC1 (configuration not stated) | -7.4 | 1.3 | x | 20.6* | -2.7 | -1.5
CCOc1ccc(NC(=O)CNc2ccc(C)cc2Cl)cc1 | -4.5 | 4.0 | x | -1.7 | 0.2 | x
O=C1NN(c2cccc(Br)c2)C(=O)/C1=C/c1cccs1 | -39.3 | x | 1.4 | 16.8* | x | 23.0*
Cc1[nH][nH]c(=O)c1C(c1c(C)[nH][nH]c1=O)c1cn(Cc2ccccc2Cl)c2ccccc12 | -7.2 | 16.3 | 1.5 | 20.4* | 0.6 | 20.0*
CCOC(=O)c1c(NC(N)=O)nc2n1CCC2 | -2.8 | 0.0 | 9.8 | 3.4 | -0.4 | x
Cc1ccc(C)c(S(=O)(=O)C(C#N)c2nc3ccccc3nc2N2CCCC2)c1 (configuration not stated) | -12.6 | 21.9 | -22.8 | 19.0* | 0.3 | 7.9
OCCNc1nc(Nc2ccccc2)nc2ccccc12 | -5.5 | -4.0 | x | 3.7 | 1.8 | x
CSC1=NCCN1C(=O)c1ccc(C)cc1 | -5.1 | -0.4 | -0.9 | 4.0 | 0.1 | x
SMILES | TbHK1 inh | G6PDH counter | S1P3 antag | p97 ATPase inh | DTT redox prof | p97 confirm
Cc1ccc2[nH]c(=O)c(CN(CCCN(C)C)C(=O)Nc3ccc(F)cc3)cc2c1 | -0.7 | -3.9 | -22.3 | 15.7* | -1.2 | 4.2
O=C(NCCCO)Nc1ccc2nc(-c3ccco3)c(-c3ccco3)nc2c1 | -7.0 | 29.3 | x | 25.4* | 1.1 | 22.5*
CCOC(=O)C1=C(CSc2nc3c(cc2C#N)CN(C)CC3)OC(N)=C(C#N)C1c1ccc(F)cc1 (configuration not stated) | -26.0 | 4.1 | x | 0.7 | 1.3 | x
CC(C)c1onc(C(=O)NCCc2ccccc2)c1[N+](=O)[O-] | -9.5 | 5.3 | -4.2 | -2.9 | -0.5 | x
COc1cccc(Nc2ccccc2C(=O)O)c1 | 2.4 | 4.0 | -21.5 | 16.2* | -0.9 | 4.8
N#CC(c1nc2ccccc2nc1N1CCCC1)S(=O)(=O)c1ccccc1 (configuration not stated) | -1.7 | 28.9 | x | 17.2* | -0.1 | 4.1
Cc1cccc(/C=N/NC(=O)Cc2cccs2)c1 | 9.4 | x | 0.5 | -1.0 | x | x
CCc1ccccc1NC(=O)c1cccc(NC(=O)/C=C/c2ccco2)c1 | -20.5 | 1.9 | 5.8 | 1.3 | 0.3 | x
C=CC(=O)N=c1sc2ccccc2n1-c1ccccc1 | -37.5 | 3.5 | -20.0 | 17.5* | 5.2 | 16.7*
CCOC(=O)c1c(-c2ccccc2)csc1N1C(=O)Nc2ccccc2N1O | -4.4 | 11.2 | -2.8 | 18.1* | -0.3 | 20.9*
Oc1cccc2cc3cccc(O)c3c(O)c12 | 8.6 | 5.7 | -10.4 | 15.2* | -1.1 | 14.1
c1ccc(NC2=Nc3cccc4cccc2c34)cc1 | -8.8 | -3.4 | -6.0 | 6.7 | 0.3 | x
O=C(CSc1ncnc2scc(-c3ccccc3)c12)Nc1ccc(C(=O)O)cc1 | -3.9 | x | -5.2 | 19.7* | x | 16.8*
CN(CCCNC(=O)c1cc2c(=O)[nH]c3ccccc3c2n1C)Cc1ccccc1 | -5.6 | 1.8 | -3.1 | -1.8 | 9.6 | x
CCOC(=O)C1=NN(c2ccccc2)C(=O)/C1=C\c1ccc(N(C)C)cc1 | -8.9 | -59.2 | x | -2.0 | -0.4 | x
CCOC(=O)c1c(CC(C)C)csc1NC(=O)c1ccccc1C(=O)O | -12.5 | x | -14.8 | 18.2* | x | 21.6*
COC(=O)c1c(-c2ccccc2)csc1N1C(=O)Nc2ccccc2N1O | -6.8 | 2.8 | -2.8 | 15.3* | -0.2 | 23.1*
O=C(/C=C/c1ccco1)Nc1cccc(C(=O)Nc2ccccc2C(=O)O)c1 | -33.0 | x | -1.4 | 45.7* | x | 29.6*
CC1=NN(c2ccc(Cl)cc2)C(=O)C1C(c1ccccc1O)c1c(C)[nH]n(-c2ccc(Cl)cc2)c1=O (configuration not stated) | -7.8 | -4.7 | -6.5 | 32.3* | 0.3 | 7.7
CCOC(=O)N1CCN(S(=O)(=O)c2cc(C)c(C)cc2C)CC1 | -9.1 | -2.7 | 10.6 | 1.2 | 2.1 | x
CC(=O)Nc1ccc(NC(=O)Nc2ccccc2C)cc1 | 4.2 | 14.4 | 4.4 | 7.7 | -0.1 | x
CC(C)CCOc1ccc(C(=O)NCCC(=O)N2CCOCC2)cc1 | 4.7 | -8.4 | x | -1.0 | 1.0 | x
Cc1ccc(C2=[N+]([O-])C(C)(C)N(O)C2(C)C)cc1 | 1.4 | 3.4 | -1.1 | 6.1 | 0.3 | x
CC(C)(C)c1ccc(C(=O)NC(=S)Nc2nc3c(s2)CCCC3)cc1 | 16.6 | -6.0 | -20.6 | 4.7 | -0.1 | x
COc1cc2cccc(OC)c(=O)c2c(O)c1OC | -4.5 | 7.1 | -6.3 | 9.2 | -0.3 | x
